Experimental data: PubChem BioAssay (Tox21)
Inconclusive results are not listed. Calls of active or inactive are those of the source. Unless noted, the call rests on the fitted dose curve.

How the values were obtained:
[1] = Nuclear factor erythroid 2-related factor 2/antioxidant responsive element (Nrf2/ARE) small molecule agonists: qHTS cell viability counter screen in human keratinocytes (AID 1919968; active means well fitted curve in the direction sought with a large enough effect in the repeat runs; an effect the other way counts as inactive or inconclusive; further: nearly all actives have a fitted effect of over 55% in size)
Outline: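 Parallel cytotoxicity read: KeratinoSens HaCaT cells, compound treatment 23 h, viability by CellTiter-Fluor fluorescence 1 h post-reagent.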

[2] = biological target: Gonadotropin-releasing hormone receptor (Homo sapiens) (UniProt P30968); assay: Human gonadotropin-releasing hormone receptor (GnRHR) small molecule agonists, calcium flux assay in GnRHR-HEK293 cells (AID 1920063); further: nearly all actives have a fitted effect of over 35% in size
Outline: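 Calcium flux, agonist mode, human GnRHR stably integrated in HEK293; dye 1 h at 37 C before compound; Ex/Em=480/540 kinetic read, 3 min; 15 concentrations, triplicate.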

[3] = biological target: KiSS-1 receptor (Homo sapiens) (UniProt Q969F8); assay: Human kisspeptin (KISS1R) small molecule agonists, calcium flux assay in KISS1R-HEK293 cells (AID 1920064; active means well fitted curve in the direction sought with a large enough effect in the repeat runs; an effect the other way counts as inactive or inconclusive)
Outline: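 Triplicate 15-concentration series were applied to dye-loaded human KISS1R HEK293 cells, and agonist-evoked calcium fluorescence was captured for 3 min.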

[4] = p53 small molecule agonists, cell-based qHTS assay with human liver microsomes (AID 1963577)
Outline: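 p53RE-bla reporter cells were pre-incubated 5 h at 37 C, then treated with compounds plus human liver microsomes (0.5 mg/mL final) and NADPH (0.5 mg/mL final) for 16 h at 37 C. Beta-lactamase activity was read by LiveBLAzer fluorescence after 2 h at room temperature.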

[5] = p53 small molecule agonists, cell-based qHTS assay with rat liver microsomes (AID 1963578)
Outline: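 p53RE-bla cells were exposed to compounds together with rat liver microsomes (0.5 mg/mL final) and NADPH (0.5 mg/mL final) for 16 h at 37 C, then read by LiveBLAzer beta-lactamase fluorescence after 2 h at room temperature.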

[6] = p53 small molecule agonists, cell-based qHTS assay with human liver microsomes: qHTS cell viability counter screen (AID 1963579); further: nearly all actives have a fitted effect of over 45% in size
Outline: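 p53RE-bla cells (4,000/well) were pre-incubated 5 h at 37 C, then given compounds in DMSO plus human liver microsomes (0.5 mg/mL final) and NADPH (0.5 mg/mL final) for 16 h at 37 C. Viability was read by CellTiter-Glo luminescence.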

[7] = p53 small molecule agonists, cell-based qHTS assay with rat liver microsomes: qHTS cell viability counter screen (AID 1963580); further: nearly all actives have a fitted effect of over 45% in size
Outline: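 After the beta-lactamase ratio was read, CellTiter-Glo was added to the same wells and luminescence measured at 30 min; cells had been treated 16 h at 37 C with compounds, rat liver microsomes and NADPH (0.5 mg/mL final each).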

[8] = p53 small molecule agonists, cell-based qHTS assay: qHTS cell viability counter screen (AID 1963581); further: nearly all actives have a fitted effect of over 45% in size
Outline: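 Multiplexed with the reporter read, a CellTiter-Glo step (30 min, room temperature) gauges ATP-based viability of HCT-116 p53RE-bla cells after 16 h compound incubation at 37 C.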

[9] = p53 small molecule agonists, cell-based qHTS assay (AID 1963582; active means well fitted activation curve with a large enough effect in the signal ratio in the repeat runs, not every such curve was filed as active; the % refers to the signal ratio)
Outline: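 Beta-lactamase reporter cells (p53RE-bla) treated with compounds for 16 h at 37 C; FRET substrate, 2 h, room temperature; fluorescence intensity.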

[10] = cAMP Responsive Elements (CRE) small molecule agonists, cell-based qHTS assay (AID 1963590)
Outline: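 Quantitative HTS for CRE agonists: HEK 293T CRE-bla cells, overnight plating, 3 h compound incubation at 37 C/5% CO2, then 2 h room-temperature LiveBLAzer B/G FRET substrate loading.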

[11] = cAMP Responsive Elements (CRE) small molecule antagonists, cell-based qHTS assay (AID 1963591; active means well fitted inhibition curve with a large enough effect in the signal ratio in the repeat runs, not every such curve was filed as active; the % refers to the signal ratio)
Outline: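 Fluorescence intensity from cleaved LiveBLAzer B/G substrate (2 h, room temperature) quantified CRE-bla activity in HEK 293T cells exposed 3 h to compound with 0.25 uM final NKH477.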

[12] = biological target: Beta-2 adrenergic receptor (Homo sapiens) (UniProt P07550); assay: Adrenergic beta2 receptor (ADRB2) small molecule antagonists, cell-based qHTS assay (AID 1963592); further: series mostly up to about 92 µM; nearly all actives have a fitted effect of over 50% in size
Outline: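 Assay format: CHO-ADRB2 cells, 18-20hr seeding at 37C/5% CO2, then compound plus 1nM isoproterenol agonist mix for 0.5hr RT. Homogeneous time-resolved fluorescence cAMP detection after 1hr, expressed as 665/615 nm ratio.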

[13] = biological target: D(2) dopamine receptor (Homo sapiens) (UniProt P14416); assay: Dopamine D2 receptor (DRD2) small molecule agonists, cell-based qHTS assay (AID 1963594); further: nearly all actives have a fitted effect of over 35% in size
Outline: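 HEK293 cells stably expressing human DRD2, pre-treated with PDE inhibitor Ro20-1724 (0.1 mM final) and compound 10 min at room temperature, then stimulated with NKH477 (200nM […]) for 30 min. cAMP read by HTRF (665/620 nm).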

[14] = G protein-coupled receptor (GPCR) small molecule agonists, calcium flux assay: HEK293 wild type cell line counter screen (AID 1920065)
Outline: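 Non-specific calcium responders were flagged by adding DMSO-dissolved compounds to dye-loaded cells and reading 480/540 nm fluorescence each second for 3 min; ATP served as positive control.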

[15] = biological target: 5-hydroxytryptamine receptor 2A (Homo sapiens) (UniProt P28223); assay: 5-hydroxytryptamine receptor 2A (HTR2A) small molecule antagonists, cell-based qHTS assay (AID 1963586); further: nearly all actives have a fitted effect of over 45% in size
Outline: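 CHO cells stably expressing human HTR2A were plated for 18 h at 37 C, then loaded with calcium dye for 1 h. Compounds were preincubated 5 min at room temperature before DOI (4 nM solution) was added. Kinetic fluorescence was read for 3 min.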

[16] = biological target: 5-hydroxytryptamine receptor 2A (Homo sapiens) (UniProt P28223); assay: 5-hydroxytryptamine receptor 2A (HTR2A) small molecule agonists, cell-based qHTS assay (AID 1963587); further: nearly all actives have a fitted effect of over 30% in size
Outline: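 CHO cells stably expressing human HTR2A, plated 18 h, loaded with calcium dye 1 h at 37 C. Agonist mode: compounds added and intracellular calcium fluorescence recorded kinetically for 2 min at 1 sec intervals.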

[17] = biological target: Muscarinic acetylcholine receptor M1 (Homo sapiens) (UniProt P11229); assay: Cholinergic receptor muscarinic 1 (CHRM1) small molecule antagonists, cell-based qHTS assay (AID 1963588); further: nearly all actives have a fitted effect of over 40% in size
Outline: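 Compounds were tested at 15 concentrations in three independent runs. Dye-loaded CHRM1-CHO cells were exposed 5 min at room temperature before stimulation by acetylcholine added at 50nM. Intracellular calcium was read kinetically on FDSS for 3 min.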

[18] = biological target: Beta-2 adrenergic receptor (Homo sapiens) (UniProt P07550); assay: Adrenergic beta2 receptor (ADRB2) small molecule agonists, cell-based qHTS assay (AID 1963593);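 further: CHO cells stably overexpressing human ADRB2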
Outline: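 CHO cells stably over-expressing ADRB2 were plated overnight at 37C, then dosed with compounds plus a stimulation mix containing 100uM IBMX and 25uM Ro-20-1724 for 0.5hr at room temperature. cAMP was measured by HTRF competition, 1hr.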

[19] = biological target: D(2) dopamine receptor (Homo sapiens) (UniProt P14416); assay: Dopamine D2 receptor (DRD2) small molecule antagonists, cell-based qHTS assay (AID 1963595; active means well fitted inhibition curve with a large enough effect in the signal ratio in the repeat runs, with a control signal flat; the % refers to the signal ratio)
Outline: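 HEK293 cells stably expressing DRD2, preincubated with 0.1 mM Ro20-1724 and compounds 10 min, were stimulated with 200 nM NKH477 plus 12 nM quinpirole for 30 min at room temperature; cAMP measured by HTRF (665/620 nm).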

[20] = biological target: Muscarinic acetylcholine receptor M1 (Homo sapiens) (UniProt P11229); assay: Cholinergic receptor muscarinic 1 (CHRM1) small molecule agonists, cell-based qHTS assay (AID 1963589); further: nearly all actives have a fitted effect of over 35% in size
Outline: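 qHTS, 15-point titration, 3 independent runs: compounds pin-transferred onto dye-loaded CHRM1-CHO cells (human M1), calcium fluorescence followed every second to detect agonism.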

Measured: Potency

Gonadotropin-releasing hormone receptor (Homo sapiens), sequence (P30968 whole entry, looked up): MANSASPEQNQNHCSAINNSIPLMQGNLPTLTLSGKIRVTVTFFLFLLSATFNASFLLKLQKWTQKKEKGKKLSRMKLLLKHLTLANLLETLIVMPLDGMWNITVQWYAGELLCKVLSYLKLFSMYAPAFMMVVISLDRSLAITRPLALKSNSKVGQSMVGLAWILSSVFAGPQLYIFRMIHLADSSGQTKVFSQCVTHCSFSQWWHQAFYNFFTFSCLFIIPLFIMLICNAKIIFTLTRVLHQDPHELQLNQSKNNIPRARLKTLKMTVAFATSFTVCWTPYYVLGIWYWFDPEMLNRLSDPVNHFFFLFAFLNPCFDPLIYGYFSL
Muscarinic acetylcholine receptor M1 (Homo sapiens), sequence (P11229 whole entry, looked up): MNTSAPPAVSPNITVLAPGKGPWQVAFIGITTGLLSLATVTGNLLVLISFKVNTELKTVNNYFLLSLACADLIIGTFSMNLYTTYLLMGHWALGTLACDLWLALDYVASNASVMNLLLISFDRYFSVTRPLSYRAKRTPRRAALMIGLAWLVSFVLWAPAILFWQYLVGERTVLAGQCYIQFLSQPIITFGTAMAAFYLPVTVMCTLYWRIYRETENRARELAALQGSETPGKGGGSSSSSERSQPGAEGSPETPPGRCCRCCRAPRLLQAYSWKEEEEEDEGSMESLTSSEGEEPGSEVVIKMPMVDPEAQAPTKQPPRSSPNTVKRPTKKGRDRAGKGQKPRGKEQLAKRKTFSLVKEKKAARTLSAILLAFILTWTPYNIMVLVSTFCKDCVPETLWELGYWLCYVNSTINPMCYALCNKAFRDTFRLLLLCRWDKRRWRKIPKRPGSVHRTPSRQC
KiSS-1 receptor (Homo sapiens), sequence (Q969F8 whole entry, looked up): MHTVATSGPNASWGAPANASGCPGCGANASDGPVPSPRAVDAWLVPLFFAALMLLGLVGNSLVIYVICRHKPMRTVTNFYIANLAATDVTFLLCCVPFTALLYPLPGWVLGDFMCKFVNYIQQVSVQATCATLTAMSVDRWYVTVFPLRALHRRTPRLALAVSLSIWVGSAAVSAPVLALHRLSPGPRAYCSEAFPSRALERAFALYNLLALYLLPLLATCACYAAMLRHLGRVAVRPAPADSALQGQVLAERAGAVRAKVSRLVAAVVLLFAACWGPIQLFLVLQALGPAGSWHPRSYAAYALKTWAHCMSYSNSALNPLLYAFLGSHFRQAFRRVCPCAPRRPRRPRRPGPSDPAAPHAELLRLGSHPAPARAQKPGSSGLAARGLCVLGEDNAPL
Beta-2 adrenergic receptor (Homo sapiens), sequence (P07550 whole entry, looked up): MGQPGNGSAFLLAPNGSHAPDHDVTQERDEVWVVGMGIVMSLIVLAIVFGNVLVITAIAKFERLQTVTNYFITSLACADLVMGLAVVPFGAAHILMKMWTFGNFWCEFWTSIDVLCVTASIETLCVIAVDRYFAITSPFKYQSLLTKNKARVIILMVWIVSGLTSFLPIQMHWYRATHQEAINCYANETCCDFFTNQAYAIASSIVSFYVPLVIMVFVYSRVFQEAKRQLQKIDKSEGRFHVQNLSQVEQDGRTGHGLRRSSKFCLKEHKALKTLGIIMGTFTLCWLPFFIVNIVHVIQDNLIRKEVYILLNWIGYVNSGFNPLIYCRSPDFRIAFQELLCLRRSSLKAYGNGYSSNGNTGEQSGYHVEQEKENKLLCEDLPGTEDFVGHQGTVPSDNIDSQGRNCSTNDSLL
D(2) dopamine receptor (Homo sapiens), sequence (P14416 whole entry, looked up): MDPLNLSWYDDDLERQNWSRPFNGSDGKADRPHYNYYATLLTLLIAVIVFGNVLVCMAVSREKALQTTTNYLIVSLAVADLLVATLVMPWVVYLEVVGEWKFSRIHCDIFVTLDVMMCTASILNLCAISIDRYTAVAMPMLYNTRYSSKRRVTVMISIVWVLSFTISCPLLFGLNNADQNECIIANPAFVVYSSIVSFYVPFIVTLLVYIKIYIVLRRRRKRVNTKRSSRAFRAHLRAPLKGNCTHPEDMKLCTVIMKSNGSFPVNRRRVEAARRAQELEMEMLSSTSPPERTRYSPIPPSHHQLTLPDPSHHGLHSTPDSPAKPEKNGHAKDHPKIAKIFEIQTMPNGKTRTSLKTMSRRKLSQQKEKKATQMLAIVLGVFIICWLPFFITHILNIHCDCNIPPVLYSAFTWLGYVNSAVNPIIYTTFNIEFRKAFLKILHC
5-hydroxytryptamine receptor 2A (Homo sapiens), sequence (P28223 whole entry, looked up): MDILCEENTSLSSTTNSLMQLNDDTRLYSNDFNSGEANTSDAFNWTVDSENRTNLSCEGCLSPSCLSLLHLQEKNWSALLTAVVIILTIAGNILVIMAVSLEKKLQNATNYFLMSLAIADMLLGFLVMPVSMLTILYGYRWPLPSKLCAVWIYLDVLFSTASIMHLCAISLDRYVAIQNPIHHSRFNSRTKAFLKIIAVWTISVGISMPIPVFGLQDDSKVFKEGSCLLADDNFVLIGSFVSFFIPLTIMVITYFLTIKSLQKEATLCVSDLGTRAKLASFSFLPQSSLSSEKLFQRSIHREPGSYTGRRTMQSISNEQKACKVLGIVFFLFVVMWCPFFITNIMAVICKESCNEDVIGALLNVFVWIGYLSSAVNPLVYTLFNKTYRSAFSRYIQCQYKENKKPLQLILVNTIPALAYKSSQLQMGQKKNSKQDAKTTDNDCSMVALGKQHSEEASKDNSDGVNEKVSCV

CCN(Cc1ccncc1)C(=O)C(CO)c1ccccc1 (stereo not given)
not listed: [14] | [15] | [16] | [17] | [18] | [19] | [20]
inactive: all other assays above

O=[N+]([O-])c1ccc(O)c2ncccc12
not listed: [4] | [5] | [6] | [7] | [9] | [11] | [12] | [20]
inactive: all other assays above

CCCCO
not listed: [3] | [4] | [18]
inactive: all other assays above

CCCOCC(C)OCC(C)O (stereo not given)
not listed: [3] | [18]
inactive: all other assays above

CCCCCCCCCCCCCCCBr
not listed: [2] | [18]
inactive: all other assays above

Cc1cccc(OCCOc2cccc(C)c2)c1
not listed: [2] | [11] | [15] | [18]
inactive: all other assays above

CCCCC(CC)CNC(=O)CC(C)OC(=O)CCC(=O)O (stereo not given)
not listed: [3] | [4] | [8] | [10] | [18]
inactive: all other assays above

C=C1CC[C@H]2C[C@@H]1C2(C)C
not listed: [3] | [4] | [5] | [9]
inactive: all other assays above
